Common to all, as to assay: NCI-60 one-dose screen, 48 h (100 = growth as untreated, 0 = no growth, -100 = all killed)
Experiment [1] relates to T-47D breast. The conditions noted are these: 10 µM unless noted.
The subject of experiment [2] is BT-549 breast. To be noted: 10 µM unless noted.
Experiment [3] has as its system MDA-MB-435 melanoma. To be noted: 10 µM unless noted.
Experiment [4] deals with SW-620 colon. The conditions noted are these: 10 µM unless noted.
For experiment [5], the system named is MCF7 breast. The conditions noted are these: 10 µM unless noted.
Experiment [6] deals with HCT-116 colon. To be noted: 10 µM unless noted.
The test system of experiment [7] is KM12 colon. To be noted: 10 µM unless noted.
Experiment [8] deals with HCC-2998 colon. The conditions noted are these: 10 µM.

Each structure is given as a SMILES string. The panel holds about 83,000 compounds, 20% with a hit somewhere; the sample as a whole holds those more often.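 The endpoint reported here, percent growth, reads 100 for growth as untreated, 0 for no net growth and -100 for all cells dead.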 Values without a mark were called inactive. Activity calls are given as the source filed them. How the source made its calls: active means growth percent below 10; inactive means the rest.

As to `COc1cc2ncnc(Nc3cccc(Cl)c3F)c2cc1OC(=O)N1CCN(C)C[C@H]1C`, the growth was 28.5% in experiment [1]; 93.8% in experiment [2]; 94.3% in experiment [3]; 94.2% in experiment [4]; 63.2% in experiment [5]; 87.5% in experiment [6]. The growth in experiment [7] was 87.8%.
Turning to `Cc1[nH]c(/C=C2\C(=O)Nc3ccc(F)cc32)c(C)c1C(=O)NC[C@H](O)CN1CCOCC1`, the growth in experiment [1] was 59.5%; in experiment [2], 37.8%; in experiment [3], 18.6%; in experiment [4], 11.8%; in experiment [5], 38.4%; in experiment [6], 10.7%. The growth in experiment [7] was 5.33% (active).
Regarding `CNC(=O)c1c(C)oc2cc(Oc3ncnc4cc(OC)c(OC)cc34)ccc12`, the growth in experiment [1] is 94%; in experiment [2], 73.6%; in experiment [3], 114%; in experiment [4], 104%; in experiment [5], 97.6%; in experiment [6], 93.7%. For the same compound, the growth in experiment [7] is 102%.
As to `O=C1CSC(c2c(F)cccc2Cl)N1NC(=O)C(O)(c1ccccc1)c1ccccc1` (stereo not drawn), the growth in experiment [1] was 93.3%; in experiment [2] it was 104%; in experiment [3] it was 104%; in experiment [4] it was 99.9%; in experiment [5], 110%; in experiment [6], 94.8%. In addition, the growth in experiment [7] was 108%.
Take `CN1C/C=C\CCOc2cccc(c2)-c2ccnc(n2)Nc2cccc(c2)C1`: the growth in experiment [1] was -42.4% (active); in experiment [2], -69.4% (active); in experiment [3], -85.2% (active); in experiment [4] it was -5.5% (active); in experiment [5], -33% (active); in experiment [6], -50% (active). The growth in experiment [7] was -53.3% (active).
`CC1(C)NC(=O)c2[nH]c3c(Cl)c(Cl)ccc3c2C1C#N` (stereo not drawn): the growth in experiment [1] is 59.2%; in experiment [2], 73.3%; in experiment [3] it was 88.1%; in experiment [4], 105%; in experiment [5], 87%; in experiment [6], 83.6%. Moreover, the growth in experiment [7] is 93.4%.
Consider `O=C(Nc1cnn2ccc(N3CCC[C@@H]3c3cc(F)ccc3F)nc12)N1CC[C@H](O)C1`, for which the growth in experiment [1] is 78.3%; in experiment [2], 90.5%; in experiment [3], 93%; in experiment [4], 106%; in experiment [5], 99.7%; in experiment [6] it was 83.1%. Moreover, the growth in experiment [7] is 26.7%.
`CN1CCN(c2nc(NCCNc3ccnc4cc(Cl)ccc34)c3ccccc3n2)CC1`: the growth in experiment [1] was 0.35% (active); in experiment [2] it was 28.3%; in experiment [3], -11.4% (active); in experiment [4], 26.5%; in experiment [5] it was 36%; in experiment [6], 6.36% (active). Also, in experiment [7], the growth was 29.2%.
`CC(=O)c1c(C)c2cnc(Nc3ccc(N4CCNCC4)cn3)nc2n(C2CCCC2)c1=O`: the growth is 55.7% in experiment [1]; 50.5% in experiment [2]; 45.5% in experiment [3]; 27.3% in experiment [4]; 27.4% in experiment [5]; 10.6% in experiment [6]. The growth is 57.3% in experiment [8] and 11.3% in experiment [7].
Take `N#Cc1c(NC(=O)c2cccs2)[n+]([O-])c2ccc(F)cc2[n+]1[O-]`: the growth in experiment [1] is 76.9%; in experiment [2], 99.6%; in experiment [3], 105%; in experiment [4] it was 74%; in experiment [5] it was 86.5%; in experiment [6] it was 104%. Moreover, the growth in experiment [7] was 92.2%.
With `COc1cc2c(cc1OCCCCCCN1CCN(c3ncnc4ccccc34)CC1)N=CC1CCCN1C2=O` (stereo not drawn), the growth in experiment [1] was 6.98% (active); in experiment [2] it was -40.8% (active); in experiment [3], -77.1% (active); in experiment [4] it was -19.1% (active); in experiment [5], 11.2%; in experiment [6] it was 3.4% (active). The growth in experiment [7] is -27.9% (active).
Turning to `Nc1nc(N)c2cc(CNc3ccc(C(=O)NC(CC(=O)O)C(=O)O)cc3)ccc2n1` (stereo not drawn), the growth was 62.3% in experiment [1]; 57.7% in experiment [2]; 37.8% in experiment [3]; 25.2% in experiment [4]; 17.3% in experiment [5]; 22.4% in experiment [6]. Further, the growth in experiment [7] was 33.8%.
With `Cc1cc(C(=O)Nc2cc(Oc3ccc4nc(NC(=O)C5CC5)cn4n3)ccc2C)n(C)n1`, the growth in experiment [1] was 53.4%; in experiment [2], 30.1%; in experiment [3], 34.3%; in experiment [4], 15.2%; in experiment [5], 33.7%; in experiment [6], 6.14% (active). The growth in experiment [7] is 12.2%.
Take `COc1ccc(S(=O)(=O)N(C(C)=O)c2ccccc2/C=C/c2cc[n+]([O-])cc2)cc1`: the growth in experiment [1] was 27.2%; in experiment [2] it was 16.2%; in experiment [3] it was -50.8% (active); in experiment [4], 23.6%; in experiment [5] it was 15.2%; in experiment [6] it was 5.12% (active). Further, in experiment [7], the growth was 14%.
As to `COc1cc(Nc2ncc(F)c(Nc3ccc4c(n3)N(COP(=O)(O)O)C(=O)C(C)(C)O4)n2)cc(OC)c1OC`, the growth is 14.4% in experiment [1]; 1.78% (active) in experiment [2]; 26.5% in experiment [3]; 38.2% in experiment [4]; 25.7% in experiment [5]; 22.1% in experiment [6]. Further, the growth in experiment [7] was 11.7%.
`Cc1ccc(Nc2nccc(N(C)c3ccc4c(C)n(C)nc4c3)n2)cc1S(N)(=O)=O`: the growth in experiment [1] is 4.07% (active); in experiment [2], 25.8%; in experiment [3], 19.3%; in experiment [4], 19.3%; in experiment [5], 32.3%; in experiment [6] it was 3.7% (active). Further, in experiment [7], the growth was 15%.

Values taken from PubChem BioAssay (NCI).
